Data as given in ChEMBL document CHEMBL3988442, “University of Dundee, Small-Polar-MMV Screening Library” (2021).
Out of some 53,000 compounds screened, about 900 (1.7%) showed an effect of 50% or more. The sample as a whole holds a higher share of strong results than the screen did.

tested on: Mycobacterium tuberculosis; assay: Cornell - Phenotypic assay to identify agents that inhibit growth of Mycobacterium tuberculosis; assay type: functional; set-up: scale not given: direction of the effect not stated beside the values; settings: 10 mM as filed; unlikely as a test dose

Row | Structure (SMILES) | Percent Effect [%]
1 | Cc1nc(C)c(C(C)NCc2c(C)nn(C)c2N(C)C)s1 (centres undefined) | 45.94
2 | CC(C)c1nn(C)c(N(C)C)c1CNC1CCN(C2CC2)CC1.Cl | 42.5
3 | COc1cccc(OC)c1CN1CC(=O)N(c2ccc(C)cc2)CC1C (centres undefined) | 67.79
4 | COc1ccc(N2CCN(C(=O)Cn3nc(C)c(Cl)c3C)CC2)cc1 | 54.85
5 | CCOc1cccc(COC(=O)c2cscn2)n1 | 94.28
6 | CCCc1noc(CCC(=O)N2CCCC2c2ccsc2)n1 (centres undefined) | 22.08
7 | COCCN1C[C@H]2CCN(C(=O)c3cc(C)on3)CC[C@H]2S1(=O)=O | -32.34
8 | CN(C)c1nccc(C2CN(c3cnccn3)CCO2)n1 (centres undefined) | -32.07
9 | COc1cc(C)c(S(=O)(=O)CC(=O)N(C)C(C)C)cc1OC | 1.501
10 | O=C(c1cc(COc2ccc3c(c2)OCO3)[nH]n1)N1CC=CC1CO (centres undefined) | 46.2
11 | Cc1nc(N2CCCC2)nc(C)c1NS(C)(=O)=O | 7.192
12 | Cc1ccc(S(=O)(=O)N(C)CC(N)=O)c(Cl)c1 | 18.08
13 | CC(C)CCN1C(=O)C2(NC(=O)c3ccccc3O2)c2ccccc21 (centres undefined) | 40.69
14 | Cn1cc(-c2c(C#N)c(N)nc3c2CCc2[nH]ccc2-3)cn1 | 95.48
15 | CN1CCN(c2nsc(-c3cccnc3)c2C#N)CC1 | -23.91
16 | CNC(=O)COc1ccc(CNCc2c(C)nn(C)c2N(C)C)cc1 | -6.953
17 | Cc1nc2c(c(NCc3cc4ccccc4s3)n1)CCNCC2 | 31.59
18 | COc1c(C2CCCN2C(=O)c2cncnc2C)c(C)nn1C (centres undefined) | -27.58
19 | COc1cccc(NC(=O)c2nc3ccccc3n(C)c2=O)c1 | 19.08
20 | Clc1ccc(OCCNC2(c3ccc(Br)cc3)CCOCC2)cc1 | 68.56
21 | CCCn1c(C)c(CC(=O)N[C@H](C)C(=O)OC)c2c1CC(C)(C)CC2=O | 46.36
22 | COCc1nc2cc(NCc3nc(C)cs3)ccc2o1 | 107.4
23 | CCc1nnc2n1CCN(Cc1nnc(-c3occc3C)o1)C2 | -3.481
24 | COCCn1ccc2cc(C(=O)NC3CCOC(C)(C)C3)ccc21 (centres undefined) | 51.29
25 | CC(C)c1n[nH]c(C2CN(C(=O)c3ncoc3C(C)C)CCO2)n1 (centres undefined) | -2.194

Row | Structure (SMILES) | Percent Effect [%]
26 | COc1ccc(CNCCc2ccn(-c3ccccc3)n2)cc1O | 107.6
27 | CCCn1cc(-c2ccnc(NC3CCc4ccccc4C3)n2)c(C)n1 (centres undefined) | 8.734
28 | Cc1ccccc1N1CCN(c2ccncn2)C(C)C1 (centres undefined) | 16.47
29 | COc1cccc2ccc(N3CCC(O)(C(=O)O)CC3)nc12 | -24.68
30 | CCCN1CCC(c2nc3ccc(-c4ccncc4)cn3n2)CC1.O=C(O)C(F)(F)F.O=C(O)C(F)(F)F | -17.17
31 | O=C(Nc1ccnc(OC2CCOC2)c1)c1ccc(F)cc1Cl (centres undefined) | 1.296
32 | CN(CC(=O)Nc1ccon1)S(=O)(=O)c1cc(Cl)ccc1Cl | -21.56
33 | CS(=O)(=O)N1CC(c2ccnc(Nc3ccccn3)n2)C1 | 3.174
34 | c1cncc(Cc2nnc3n2CCN(CC2CCOC2)CC3)c1 (centres undefined) | 8.69
35 | COCC(=O)N1CCCCC1c1ccncn1 (centres undefined) | -40.59
36 | CCn1cc2c(n1)C(COC)CN(Cc1ccccn1)C2 (centres undefined) | 96.31
37 | Cc1cc(C)c2c(N3CCN(C(=O)N4CCOCC4)CC3)ncnc2n1 | -18.35
38 | Cc1cn2c(n1)CCC(NC(=O)Cn1cncn1)C2 (centres undefined) | -12.63
39 | Cc1ccc(CN2CCc3onc(C(=O)NCCN(C)C)c3C2)o1.O=C(O)C(F)(F)F.O=C(O)C(F)(F)F | 6.093
40 | Cc1nn(C)cc1S(=O)(=O)N[C@@H]1CC[C@@H](n2ccnc2C)[C@@H]1O | -21.64
41 | COc1ccc2c(c1)OCC(CNc1cc(N)nc(SC)n1)C2 (centres undefined) | 106.6
42 | O=C1CC(c2ccccc2Br)c2sc(N3CCOCC3)nc2N1 (centres undefined) | 44.02
43 | COCCN1C(=O)CC[C@]12CC[C@@H](NC(=O)c1cnccn1)CC2 | 8.611
44 | CNc1oc(-c2ccc(S(=O)(=O)N(C)C)o2)nc1C#N | 17.81
45 | CCN(C(=O)c1ccc2c(c1)OCO2)C1CC(=O)NC1=O (centres undefined) | -9.897
46 | O=C(O)C(F)(F)F.O=C1CC(c2ccncc2)C2(CCN(C(=O)c3ccc[nH]3)CC2)N1 (centres undefined) | -25.12
47 | Cc1c(Cl)cccc1NC(=O)N1CCN(Cc2ccccn2)CC1 | 28.2
48 | Cn1cc(NC(=O)C2CC(=O)N(c3n[nH]c4cccc(F)c34)C2)cn1 (centres undefined) | -30.85
49 | Cc1cc(C)n(-c2cncc(NCCNC(=O)C(C)C)n2)n1 | 10.14
